Screens: PubChem, several laboratories
Only some compounds are listed: those with a hit (about 2.8% of all), similar ones and a draw of the others.
Shn3 3UTR inh: inhibitors of Schnurri-3 3'UTR reporter in osteoblasts; AID 588674; hit rate 0.52% among 360,000; inhibition, % at 12.5 µM; Clone20 osteoblast Shn3 3'UTR firefly luciferase, 24 h;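 active = mean inhibition of at least 75% with every replicate also reaching 75%; inconclusive = mean inhibition at least 75% but some replicate below; inactive = mean inhibition below 75%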;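 also: 0% = median of neutral control wells and 100% = pilot-screen positive control compound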
MITF TRPM1 inh: inhibitors of MITF-driven TRPM1 promoter in melanoma cells; SK-MEL-5 TRPM1 promoter luciferase, 24 h; inhibition, % at 12.5 µM; hit rate 0.83% among 330,000; AID 488899;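 active = mean inhibition across replicates of 60% or more, whatever share of single replicates reaches that level; inconclusive = some that reach 60%, reason not given; inactive = mean inhibition across replicates below 60%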
EBV LMP1 NFkB: inhibitors of Epstein-Barr LMP1-induced NF-kappaB reporter. LMP1-induced NF-kappaB luciferase reporter cells, luminescence. inhibition, % at 12.5 µM. hit rate 0.69% among 350,000. AID 504558; in the data active = inhibition above about 41%; inconclusive = no clear call, values can overlap the other calls;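 also: 0% = neutral control wells and 100% = reference inhibitor control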
HIF-2a inh: inhibitors of HIF-2a. AID 624352. hit rate 0.72% among 360,000. inhibition, % at 18.8 µM. 786-0 RCC cells HIF-2a reporter, luciferase luminescence, overnight;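 active = inhibition of the luminescence signal of 40% or more relative to plate controls, in a single-dose primary screen at 18.75 µM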
PAX8 reporter: PAX8 transcriptional activity inhibition; RMG-I TPO-luciferase reporter, SteadyGlo, 24 h; inhibition, % at 12.6 µM; hit rate 1.2% among 360,000; AID 652154;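 active = mean replicate inhibition at least 60% with every replicate also reaching 60%; inconclusive = only one of the two criteria is met; inactive = mean below 60% and not all replicates reaching 60%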;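 also: luciferase light reporting Pax8 driven TPO promoter activity; plate controls were median of neutral control wells for no effect and mitoxantrone controls for full effect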
Peg3 prom inh: reduces Peg3 promoter-driven luciferase expression in HeLa; HeLa PEG-Prom luciferase reporter, luminescence, overnight; inhibition, % at 20 µM; hit rate 1.7% among 360,000; AID 588405;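 active = inhibition of at least 50% at 20 µM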
Mdm2 MdmX conf: confirmation of inhibitors of human Mdm2/MdmX interaction, set 2; shares compounds with HIF-2a inh; SaOS-2 split-luciferase Mdm2/MdmX complementation, luminescence; inhibition, % at 8 µM; hit rate 99% among 740; AID 504601;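 active = mean inhibition of the luminescence signal across two replicates at or above 26 percent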
HIF-2a conf: confirmation of HIF-2a inhibitors | 786-0 RCC cells, HIF-2a luciferase reporter luminescence, overnight | hit rate 56% among 1,800 | shares compounds with HIF-2a inh | inhibition, % at 18.8 µM;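 active = mean inhibition across four replicates of at least 40 percent at the single tested concentration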
HIF-1a counter: counter-screen for HIF-2a inhibitors: HIF-1a inhibition in MiaPaCa-2 cells. shares compounds with HIF-2a inh. MiaPaCa-2 HIF-1a luciferase reporter, desferoxamine, overnight. inhibition, % at 18.8 µM. hit rate 72% among 1,800;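 active = mean inhibition of the reporter signal across four replicates at the single tested dose of 50% or more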
Numbers without * were called inactive; ? = inconclusive; · = no result given.

SMILES	Shn3 3UTR inh	MITF TRPM1 inh	EBV LMP1 NFkB	HIF-2a inh	PAX8 reporter	Peg3 prom inh	Mdm2 MdmX conf	HIF-2a conf	HIF-1a counter
C[C@H](CO)N1C[C@H](C)[C@H](CN(C)C(=O)Nc2ccccc2)Oc2ccc(NC(=O)Cc3cn(C)c4ccccc34)cc2C1=O	·	·	·	·	-30	·	·	·	·
CC(C)c1nnc(NC(=O)c2nc(S(=O)(=O)Cc3ccc(F)cc3)ncc2Cl)s1	98*	75*	85*	64*	16	106*	103*	66*	107*
O=c1c2ccccc2cnn1CCOc1ccccc1	58	58	74*	54*	·	44	·	64*	71*
CN1CCC(NCCC(c2ccc(F)cc2)c2ccc(Cl)cc2)CC1 (stereo not given)	-15	80*	-63	2	?	94*	103*	·	·
O=C(c1ccccc1)C(CCC(CN1CCOCC1)C(=O)c1ccccc1)CN1CCOCC1 (stereo not given)	97*	75*	50*	76*	·	105*	92*	·	·
Cc1cccc(N(C(=O)CNC(=O)c2ccco2)C(C(=O)NC2CCCCC2)c2cccnc2)c1 (stereo not given)	-7	5	2	19	5	-9	·	·	·
C[C@H](NC(=O)[C@@H]1[C@@H](CO)[C@@H]2Cn3c(cccc3=O)[C@H]1N2CCC(F)(F)F)c1ccccc1	·	·	·	·	-5	·	·	·	·
Cn1cnc([N+](=O)[O-])c1S(=O)(=O)Oc1cccc2ccccc12	97*	93*	1	83*	80*	105*	·	31	66*
CC(C)(C)c1ccc(C(=O)N2CCCCCC2=O)cc1	·	81*	39	89*	37	35	·	95*	82*
N/C(=N\NC(=O)Nc1ccccc1)c1ccccn1	-38	·	·	-64	-185	-47	·	·	·
CC(=O)c1ccc(NC(=O)c2noc3c2CCC3)cc1	40	56	65*	49*	46	28	·	72*	61*
Cc1noc(C)c1S(=O)(=O)Nc1ccc2c(c1)C(=O)N([C@@H](C)CO)C[C@@H](C)[C@@H](CN(C)S(=O)(=O)c1c(C)noc1C)OCCCC[C@@H](C)O2	·	·	·	·	-1	·	·	·	·
CN(C)C(=O)[C@@H]1[C@@H](CO)[C@@H]2Cn3c(cccc3=O)[C@@H]2N1CC1CCCCC1	·	·	·	·	-2	·	·	·	·
Cc1cc(F)ccc1S(=O)(=O)Nc1ccccc1C(=O)Nc1ccccc1-c1nc2ccccc2[nH]1	91*	?	-18	3	·	96*	97*	·	·
CC1Cc2ccccc2N1c1ncnc(N)c1[N+](=O)[O-] (stereo not given)	16	34	76*	35	-15	17	102*	·	·
C#CCN(C[C@@H]1[C@@H](OC(=O)NCCCCCC)[C@@H](OC(=O)NCCCCCC)Cn2c(=O)ccc(=O)n21)S(=O)(=O)c1ccc(C)cc1	81	·	90*	95*	113*	98*	·	91*	107*
C[C@H]1CCCCO[C@@H](CN(C)CC2CCCCC2)[C@@H](C)CN([C@@H](C)CO)C(=O)c2cc(NC(=O)C3CCCCC3)ccc2O1	·	·	·	·	-10	·	·	·	·
C[C@@H]1CN([C@@H](C)CO)C(=O)c2cc(NS(=O)(=O)c3ccc(F)cc3)ccc2O[C@@H](C)CCCCO[C@@H]1CN(C)S(=O)(=O)c1ccc(Cl)cc1	·	·	·	·	46	·	·	·	·
C[C@@H]1CCCCO[C@@H](CN(C)C(=O)Nc2ccc(F)cc2)[C@@H](C)CN([C@H](C)CO)C(=O)c2cc(NS(=O)(=O)c3ccc(F)cc3)ccc2O1	·	·	·	·	-7	·	·	·	·
C#CC(=O)N(c1ccc(OC)c(OC)c1)C(C(=O)NC1CCCC1)c1cccs1 (stereo not given)	87*	96*	10	87*	·	103*	102*	100*	105*
C[C@@H]1CCCCO[C@H](CN(C)C(=O)C2CCCCC2)[C@H](C)CN([C@@H](C)CO)C(=O)c2cc(NC(=O)Nc3ccc(F)cc3)ccc2O1	·	·	·	·	39	·	·	·	·
N/C(=N\OC(=O)c1ccc2ccccc2c1)c1ccncc1	-15	-89	-10	-256	-112	-265	·	·	·
COc1ccccc1C(C[N+](=O)[O-])c1c(N)n(C)c(=O)n(C)c1=O (stereo not given)	22	·	·	74*	64*	104*	·	56*	-3
